Rows were chosen to be rich in hits. Some 2.8% of all compounds tested hit in one or more screens of this group.
Peg3 promoter – Peg3 promoter activity inhibition; inhibition, % at 20 µM; 360,000 tested, 1.7% active; HeLa PEG-Prom luciferase reporter, luminescence, overnight;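 active = inhibition of at least 50% at 20 µM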
KKLEB tox – CF airway cell cytotoxicity counter-screen; KKLEB CF airway cells viability, ATPlite luminescence, overnight; stronger effect = lower value; cells stimulated with P. aeruginosa culture filtrate; activity change (cytotoxicity), % at 5 µM; 360,000 tested, 0.36% active;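 active = corrected activity change at or below -50% at 5 µM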
TRPM1 prom inh – inhibitors of MITF-driven TRPM1 promoter in melanoma cells; 330,000 tested, 0.83% active; inhibition, % at 12.5 µM; AID 488899; SK-MEL-5 TRPM1 promoter luciferase, 24 h;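 active = mean inhibition across replicates of 60% or more, whatever share of single replicates reaches that level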
B2AR ag – activates human beta-2 adrenergic receptor causing internalization; P07550; Am2.2-beta2AR cells, FAP receptor internalization, flow cytometry; response, % (concentration not given with the values); 340,000 tested, 0.43% active; AID 504454;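 active = response above a set limit, near 3 SD of response in nonfluorescent compounds, cut at about 42% in these data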
Target sequence (P07550 whole entry, looked up): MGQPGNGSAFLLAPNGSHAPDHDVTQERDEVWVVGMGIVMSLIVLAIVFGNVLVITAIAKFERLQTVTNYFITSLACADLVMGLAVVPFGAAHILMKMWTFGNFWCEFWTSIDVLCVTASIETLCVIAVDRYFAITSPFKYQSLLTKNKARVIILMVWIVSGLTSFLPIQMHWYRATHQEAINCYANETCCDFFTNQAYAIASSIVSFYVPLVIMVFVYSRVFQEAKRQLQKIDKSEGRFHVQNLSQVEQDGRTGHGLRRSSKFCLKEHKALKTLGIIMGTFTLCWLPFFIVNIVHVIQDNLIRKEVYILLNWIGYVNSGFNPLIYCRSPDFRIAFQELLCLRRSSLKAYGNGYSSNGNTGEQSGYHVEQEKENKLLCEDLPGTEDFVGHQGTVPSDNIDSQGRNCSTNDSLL
HIF-2a block – inhibitors of HIF-2a. 786-0 RCC cells HIF-2a reporter, luciferase luminescence, overnight. 360,000 tested, 0.72% active. inhibition, % at 18.8 µM. AID 624352;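 active = inhibition of the luminescence signal of 40% or more relative to plate controls, in a single-dose primary screen at 18.75 µM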
CF NFkB block – cystic fibrosis NF-kB activation inhibition | KKLEB NF-kB-GFP reporter, PAF-induced, GFP fluorescence overnight | inhibition, % at 5 µM | 360,000 tested, 0.86% active | AID 588850;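 active = at least 50% inhibition at 5 µM, scaled per plate between neutral and stimulator controls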;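 also: PAF is a Pseudomonas aeruginosa culture filtrate used as stimulus; plate controls were PAF-stimulated DMSO wells for no effect and unstimulated DMSO wells for full effect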
Active calls of the source: *.

Screening COc1ccc(-c2nc(SCC(=O)Nc3nccs3)c(-c3ccc(Cl)cc3)[nH]2)cc1 returned Peg3 promoter 52.1*, KKLEB tox -16.4, B2AR ag 2.1, HIF-2a block -2.2 and CF NFkB block 10.4.
Cc1cccc(C)c1C(O)c1ncc(-c2ccccc2C(F)(F)F)[nH]1 (stereo unspecified) was read as Peg3 promoter 9.8, KKLEB tox -8.2, HIF-2a block 8.1 and CF NFkB block 1.3.
`NC(c1csc(NC(=O)Nc2ccc(OC(F)(F)F)cc2)n1)C1CCCCC1` (stereo unspecified) gave Peg3 promoter 100.3*, KKLEB tox -65.2*, HIF-2a block 20.3 and CF NFkB block 68.7*.
Cc1ccc(S(=O)(=O)Nc2cccc3ncccc23)cc1 was read as Peg3 promoter 9.1, KKLEB tox 2.4, TRPM1 prom inh -4.2, B2AR ag 3.7, HIF-2a block 12.4 and CF NFkB block -4.1.
For O=C1NC(Cc2ccccc2)c2nc3cc(F)ccc3c(=O)n2-c2cc3ccccc3cc21 (stereo unspecified) the results were Peg3 promoter 21.5, KKLEB tox -2.9, HIF-2a block 24.4 and CF NFkB block -8.7.
Screening C=Cn1cc(CNC[C@H]2O[C@@H](n3cnc4c(=O)[nH]c(N)nc43)[C@H](O)[C@@H]2O)c(C)n1 returned Peg3 promoter 9.9, KKLEB tox -6.4, HIF-2a block 8.0 and CF NFkB block -18.6.
For CCOc1ccc(/C=C2\SC(=S)N(N3C(=O)C4CC4C3=O)C2=O)cc1 (stereo unspecified) the results were Peg3 promoter 6.2, KKLEB tox 9.9, TRPM1 prom inh 5.4, B2AR ag 84.0*, HIF-2a block 4.5 and CF NFkB block -22.5.
`Cn1ccc2c(-c3ccc4c(c3)OCCO4)cc3c(c21)C1CCC3O1` (stereo unspecified) gave Peg3 promoter -127.1, KKLEB tox 9.5, HIF-2a block -191.9 and CF NFkB block -12.2.
For O=C(CCCN1C(=O)/C(=C/c2cccs2)SC1=S)NNC(=O)c1ccccc1O the results were Peg3 promoter 34.4, KKLEB tox 3.3, TRPM1 prom inh 11.7, B2AR ag -7.1, HIF-2a block 40.7* and CF NFkB block -8.5.
Screening COc1ccccc1-n1cnc2c(c1=O)c1nc3ccccc3nc1n2-c1ccc(C)cc1 returned Peg3 promoter 3.4, KKLEB tox 4.1, TRPM1 prom inh 0.0, B2AR ag 4.1, HIF-2a block -20.1 and CF NFkB block -14.3.
CN(C)c1nc(Oc2ccc(N)cc2)nc(N(C)C)n1 was read as Peg3 promoter 4.4, KKLEB tox 3.7, TRPM1 prom inh 14.3, B2AR ag 76.7*, HIF-2a block 13.3 and CF NFkB block 0.3.
Screening O=C(OCc1ccccc1)N1CCC2CC1c1ccc(-c3cccc(F)c3)cc12 (stereo unspecified) returned Peg3 promoter -26.7, KKLEB tox -2.3, HIF-2a block -35.4 and CF NFkB block 9.3.
`O=C1Nc2cc(C(=O)NCCCN3CCCC3)ccc2S/C1=C\c1ccccc1` gave Peg3 promoter 90.9*, KKLEB tox -11.1, TRPM1 prom inh 96.0*, B2AR ag 2.9, HIF-2a block -4.1 and CF NFkB block 6.4.
`COc1cc2c(C(=O)N3CCN(C)CC3)c(C)n(-c3ccccc3)c2cc1Br` gave Peg3 promoter 14.4, KKLEB tox -11.1, TRPM1 prom inh -5.3, B2AR ag -2.4, HIF-2a block -5.7 and CF NFkB block -1.6.
For COc1ccc(CNn2c(-c3cccs3)nc3ccccc3c2=O)cc1OC the results were Peg3 promoter 52.8*, KKLEB tox -13.0, TRPM1 prom inh -1.3, B2AR ag -9.9, HIF-2a block -2.6 and CF NFkB block -14.0.
For CCOC(=O)c1sc(NC(=O)CCCCCN2C(=O)c3cccc4cccc(c34)C2=O)nc1C the results were Peg3 promoter 41.1, KKLEB tox -53.3*, TRPM1 prom inh 66.9*, B2AR ag 3.2, HIF-2a block 4.3 and CF NFkB block 39.2.
For COc1cc(NC(=O)c2ccc(F)cc2)c(OC)cc1Cl the results were Peg3 promoter -16.4, KKLEB tox 5.1, TRPM1 prom inh 15.4, B2AR ag -3.5, HIF-2a block -21.6 and CF NFkB block -19.6.
COc1cccc(/C=N/NC(=O)C(=O)Nc2ccccc2OC(F)(F)C(F)F)c1O was read as Peg3 promoter 48.6, KKLEB tox -9.1, TRPM1 prom inh 72.8*, B2AR ag -1.3, HIF-2a block -6.1 and CF NFkB block 9.1.
Screening COc1ccc(C2CC(c3cccc(Cl)c3)=NN2c2ccc(S(N)(=O)=O)cc2)cc1 (stereo unspecified) returned Peg3 promoter 54.0*, KKLEB tox 2.2, TRPM1 prom inh -4.3, B2AR ag 5.8, HIF-2a block -8.4 and CF NFkB block 20.2.
For O=C(CNC(=O)c1cccc(F)c1)N/N=C/c1cc(Br)ccc1OC(=O)/C=C/c1ccco1 the results were Peg3 promoter 31.0, KKLEB tox -1.1, TRPM1 prom inh 67.2*, B2AR ag 1.4, HIF-2a block -11.2 and CF NFkB block 8.1.
For CCOc1ccccc1N=C1SC(CC(=O)Nc2ccc(OC)cc2OC)C(=O)N1CCC1=CCCCC1 (stereo unspecified) the results were Peg3 promoter 12.2, KKLEB tox 0.7, TRPM1 prom inh 6.2, B2AR ag 67.0*, HIF-2a block 3.7 and CF NFkB block 14.9.
Screening COC(=O)c1ccc(/C=C2/SC(=S)N(CCCC(=O)Nc3ccc(O)cc3)C2=O)cc1 returned Peg3 promoter 83.8*, KKLEB tox -7.9, TRPM1 prom inh 15.5, B2AR ag 9.2, HIF-2a block 58.3* and CF NFkB block 28.2.
`c1ccc2ncc(-n3ccnc3)cc2c1` gave Peg3 promoter -22.4, KKLEB tox -5.8, HIF-2a block 0.9 and CF NFkB block 9.1.
`Cc1c(Cl)cc(-n2cnnn2)cc1[N+](=O)[O-]` gave Peg3 promoter 11.0, KKLEB tox 2.7, TRPM1 prom inh 2.3, B2AR ag -6.6, HIF-2a block 12.6 and CF NFkB block -22.8.
`O=C1Nc2cc(C(=O)NCCCN3CCOCC3)ccc2S/C1=C/c1cccc(Cl)c1` gave Peg3 promoter 106.7*, KKLEB tox -10.9, TRPM1 prom inh -8.9, B2AR ag 20.4, HIF-2a block -1.7 and CF NFkB block -5.0.
Screening O=C(CCCN1C(=O)/C(=C/c2cccs2)SC1=S)Nc1ccccc1O returned Peg3 promoter 13.5, KKLEB tox -1.4, TRPM1 prom inh 9.4, B2AR ag 4.7, HIF-2a block 4.4 and CF NFkB block 7.2.
For COc1ccc(-c2nn(-c3ccccc3)cc2/C=N/Nc2ccc(S(N)(=O)=O)cc2[N+](=O)[O-])cc1OC the results were Peg3 promoter 27.1, KKLEB tox -66.2*, TRPM1 prom inh 17.9, B2AR ag -16.4, HIF-2a block 9.8 and CF NFkB block 58.2*.
Screening O=C(NCc1cccs1)c1ccc2sc([C@H]3C[C@H](O)[C@@H](CO)O3)nc2c1 returned Peg3 promoter -5.2, KKLEB tox -15.4, HIF-2a block -16.7 and CF NFkB block -3.3.

High-throughput results from PubChem BioAssay.
